Screening results from PubChem.
MARV entry inh = Marburg virus entry inhibition | AID 540276 | Marburg virus pseudotyped entry inhibition, cell reporter | Potency, µM (highest dose often 37.8 µM), inactives show at the highest dose activity change, negative = inhibition, actives largely listed as inhibitors | 300,000 tested, 1.8% active; calls by dose curve; tested in HEK293 cells; note: potency is the fitted concentration of half-maximal effect
Pf growth 48h = P. falciparum growth inhibition at 48 hours (one generation); Potency, µM (series often up to 28.7 µM), for inactives: at the highest dose activity change, negative = inhibition, hits mostly inhibitors; 310,000 tested, 5.9% active; P. falciparum luciferase growth in erythrocytes, 48 h; note: potency is the fitted concentration of half-maximal effect
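Parasite viability was followed by luminescence of a genomically integrated firefly luciferase. Cultures held 0.1% parasitemia at 2% hematocrit (final), incubated under 5% CO2 at 37 C.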
Pf growth 96h = P. falciparum growth inhibition at 96 hour, primary screen for plastid delayed-death inhibitors; P. falciparum luciferase reporter growth, 96 h; Potency, µM (highest dose often 28.7 µM), for the others: at the highest dose activity change, negative = inhibition, actives largely listed as inhibitors; 320,000 tested, 6.9% active; AID 504834; note: potency is the fitted concentration of half-maximal effect
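Erythrocytes infected with luciferase-expressing P. falciparum were dispensed at 2% hematocrit and 0.05% parasitemia (final), then incubated with compounds 96 hours at 37 C in 5% CO2. Luminescence after detection reagent addition reported growth.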
HCMV antiviral = human cytomegalovirus inhibition; HFF cells, HCMV-luciferase reporter, 72 h; stronger effect = lower value; activity change, negative = inhibition, % at 57.5 µM; 410,000 tested, 4.5% active; in the data active = activity change below about -60%; inconclusive = no clear call, values can overlap the other calls; inactive = above about -39%
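After 16 h attachment at 37C, HFF cells received test compound and HCMV-luciferase (1 PFU/cell); reporter luminescence read 72 h later, data normalized against buffer-only and known inhibitor Salinomycin.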
HCV inhibitor = blocks hepatitis C virus; Huh7.5.1 HCVcc-Cre infection, luciferase reporter, 44 h; 340,000 tested, 3.4% active; Potency, µM (top dose mostly 41.8 µM), for inactives: top-dose activity change, negative = inhibition, most hits filed as inhibitors; note: potency is the fitted concentration of half-maximal effect
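Cells (1,000/well) were plated 4 h before compound, then infected with HCVcc-Cre virus (~0.5 moi). After 44 h further culture, infection was read as luciferase luminescence following a 15 min substrate incubation at room temperature.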
LASV entry inh = inhibitors of Lassa virus binding or cell entry. Lassa virus pseudotype entry inhibition, cell reporter. 300,000 tested, 1.2% active. AID 540256. Potency, µM (titrated, usually from 37.9 µM), inactives show top-dose activity change, negative = inhibition, most hits filed as inhibitors; calls by dose curve; tested in HEK293 cells; note: potency is the fitted concentration of half-maximal effect; nearly all actives have a fitted effect of over 50% in size
Numbers without * were called inactive; ? = inconclusive; nt = not tested or not shown; + = active, no number; [ ] = another dose, or the depositor's remark. An excerpt weighted towards active compounds, which were near 14% of everything screened. Unless noted, calls come from the whole dose curve; as a rule, active = well fitted inhibition curve with a large enough effect; inconclusive = small, poorly fitted or top-dose-only effect, or another doubt; inactive = no such curve, though single readings can be large or run the other way. % is set by controls: 0 for no effect and ±100 for the full control effect.

SMILES	MARV entry inh	Pf growth 48h	Pf growth 96h	HCMV antiviral	HCV inhibitor	LASV entry inh
Cc1ccc(C)c(Cn2c(=O)cc(C)c3c(C)nn(C)c32)c1	nt	nt	nt	-10.5	nt	?
Cc1cc(C(=O)CSc2nc3ccc(Cl)cc3[nH]2)c(C)n1CC1CCCO1 (stereo not drawn)	12.6µM*	nt	?	-65.7*	8.91µM*	?
Cc1ccc2[nH]c(C(=O)O)c(NC(=O)CN3CCN(c4cccc(C)c4C)CC3)c2c1	?	0.0%	4.65µM*	53.2	9.1%	?
CCCc1[nH]nc2c1C(c1ccccc1OC)C(C#N)=C(N)O2 (stereo not drawn)	2.7%	-19.4%	29.9%	36.2	14.3%	23.5%
Cn1c(=O)n(Cc2ccc(F)cc2)c(=O)c2c1nc1n2CCCN1Cc1ccccc1	?	2.08µM*	1.31µM*	-15.4	?	?
CSc1cccc(CN2CCC(CO)(Cc3cccc(C(F)(F)F)c3)CC2)c1	?	?	0.3%	?	?	-21.6%
CCCCNC(=O)N[C@H]1CC[C@@]23CCCN2C(=O)CCC[C@H]3[C@H]1CCC	nt	nt	nt	5.0	nt	nt
C=CCN(c1ccccc1)S(=O)(=O)c1cccc(C(=O)NC2CCN(Cc3ccccc3)CC2)c1	?	10.4µM*	11.7µM*	-64.6*	14.1µM*	?
Cc1sc2ncnc(N3CCC(C(=O)Nc4ccccc4C(C)(C)C)CC3)c2c1C	?	11.7µM*	?	-36.3	2.0%	-2.6%[46.1 µM]
Cc1cc(C(=O)O)c(=O)[nH]c1C	-10.2%	35.2%	2.62µM*	?	11.4%	-0.2%
Cc1ccc(-c2noc(-c3ccc(N4CCCC4)c([N+](=O)[O-])c3)n2)cc1	?	nt	nt	?	nt	-2.9%[46.1 µM]
Cc1ccc(N=Nc2c(N)[nH]n3c(=O)cc(-c4ccccc4)nc23)cc1	?	?	?	-80.9*	12.6µM*	0.8%
O=C(CSCc1ccc(F)cc1)N1CCc2c([nH]c3ccccc23)C1c1ccc(F)cc1 (stereo not drawn)	nt	nt	nt	23.2	nt	?
CC1=C(C(=O)N2CCCC(N3CCN(c4cccc(Cl)c4)CC3)C2)OCCO1 (stereo not drawn)	2.7%	1.6%	-6.4%	-13.0	-5.6%	-3.3%
COC1=C(OC)C(=O)C(CCCCCCCCCCO)=C(C)C1=O	nt	?	6.01µM*	-18.3	nt	nt
COc1ccc(/C=C2\SC(=S)N(CCCC(=O)Nc3ccc(O)cc3)C2=O)cc1	nt	?	?	+	?	nt
Oc1cccc(C(Nc2ccccn2)c2ccc3cccnc3c2O)c1Cl (stereo not drawn)	?	nt	nt	-82.3*	nt	?
C/C(=N/NC(=O)CNC(=O)COc1cccc(C)c1)c1ccco1	?	-6.6%	58.9%	0.6	28.0%	-0.6%
CCOC(=O)N1CCC(NC(=O)c2ccc(CS(=O)c3cccc(Cl)c3)o2)CC1 (stereo not drawn)	nt	-0.1%	9.28µM*	9.0	3.5%	nt
O=C(CSC1=NCCS1)Nc1ccnc2ccccc12	-29.2%	-4.9%	16.1%	-73.3*	?	-20.6%
COc1cc(C2c3c(oc4c(C)cc(C)cc4c3=O)C(=O)N2Cc2cccnc2)ccc1O (stereo not drawn)	-27.0%	nt	nt	-10.9	24.4%	-0.4%
O=C(Cn1c(=O)n(-c2ccc(Cl)cc2)c(=O)c2sc3ccccc3c21)NC1CCCC1	3.0%[46.1 µM]	nt	nt	8.2	nt	4.9%[46.1 µM]
CCCNS(=O)(=O)c1cc(-c2nnc3c4ccccc4c(C)nn23)ccc1OC	-10.1%[46.1 µM]	nt	nt	?	nt	-1.5%[46.1 µM]
COc1ccc(CCNC(=O)CCc2c(C)nc3cc(-c4ccccc4)nn3c2C)cc1OC	?	nt	nt	-39.7	nt	?
CS(=O)(=O)N1CCc2cc(-c3csc(NC(=O)Cc4ccccc4)n3)ccc21	7.3µM*	-4.3%	-4.9%	-97.7*	?	?
SMILES	MARV entry inh	Pf growth 48h	Pf growth 96h	HCMV antiviral	HCV inhibitor	LASV entry inh
CCCn1nc(NC(=O)c2ccncc2)c2cc3ccccc3nc21	?	?	?	10.2	?	0.4%
CC(=O)n1cc([C@@H]2C=C(C(=O)N3CCOCC3)O[C@H](OCc3ccc(CO)cc3)C2)c2ccccc21	nt	?	?	-15.9	9.1%	nt
Cc1ccc(OCCCSc2nc(-c3ccc(C(C)(C)C)cc3)nc3cc(=O)[nH]n23)cc1C	nt	nt	nt	?	nt	22.5%[46.1 µM]
COc1ccc(/C=C2/SC(=S)N(CCCC(=O)Nc3ccc(O)cc3)C2=O)cc1	nt	?	?	-99.6*	?	nt
CCC(=O)Nc1sc2c(c1C(=O)Nc1ccc(Br)cc1)CCCCC2	nt	nt	nt	22.8	nt	1.0%[46.1 µM]
Cc1cccc(C(=O)n2cnnc2N)c1	-3.5%[46.1 µM]	10.4µM*	-48.9%	-30.8	-2.5%	-5.6%[46.1 µM]
CC1CCN(CCCNC(=O)c2ccc(Cn3c(=S)[nH]c4ccc(Br)cc4c3=O)cc2)CC1	nt	13.1µM*	15.9%	nt	nt	nt
CCc1ccc(CN(Cc2cn[nH]c2-c2ccc(OC)cc2)C(=O)Nc2ccc(C)c(F)c2)cc1	-27.3%[46.1 µM]	nt	nt	-21.8	nt	2.7%[46.1 µM]
CC(=O)Nc1ccc(NC(=O)COC(=O)c2cc(S(=O)(=O)N(C)C)ccc2N2CCCC2)cc1	12.7%	-13.4%	2.8%	11.3	4.5%	-4.0%
CC(C)c1noc(-c2ccccc2OCC(=O)Nc2cccc([N+](=O)[O-])c2)n1	?	nt	nt	8.5	nt	1.1%[46.1 µM]
Cc1ccc(-c2nnn(CC(=O)N(CC(=O)NC3CCCC3)c3cccc(F)c3)n2)o1	-6.6%[46.1 µM]	4.3%	3.4%	-85.5*	-12.6%	-4.5%[46.1 µM]
O=C(NCCCN1CCOCC1)c1ccc(Sc2cccc(Cl)c2)c([N+](=O)[O-])c1	2.1%	2.8%	?	?	11.2µM*	?
COc1ccc(CNC(=O)CN2C(=O)COc3ccc(S(=O)(=O)N4CCCCCC4)cc32)cc1	nt	nt	nt	?	nt	-13.0%[46.1 µM]
Cc1ccccc1NC(=O)CSc1ccc(-c2ccc(-n3cccn3)cc2)nn1	21.3%	0.8%	15.9%	-23.2	3.7%	-4.9%
CC(=O)c1ccc(NC(=O)CCc2c(C)nc3c(c2C)c(=O)n(C)c(=O)n3C)cc1	?	nt	nt	9.1	nt	10.7%[46.1 µM]
COc1ccc(CNC(=O)c2ccc3c(c2)N(Cc2ccccc2)CCS3)cc1	?	nt	nt	-8.6	nt	4.47µM*
COc1c2c(cc3oc(=O)ccc13)OC(C)(C)C=C2	nt	7.2%	0.0047µM*	22.0	?	nt
COc1ccccc1NC(=O)c1sc2nc(C)c(C(=O)Nc3ccc(C)cc3C)c(-c3ccc(Br)cc3)c2c1N	-2.9%[46.1 µM]	nt	nt	-1.6	nt	-10.6%[46.1 µM]
CC(=O)Nc1sc(C)c(C)c1CN1CCN(Cc2ccccc2)CC1	-19.0%[46.1 µM]	?	4.15µM*	50.8	12.4%	-0.7%
C=CCNc1oc(COc2ccc(C)cc2)nc1C#N	nt	nt	6.57µM*	30.7	-3.0%	nt
CCOC(=O)C1CCN(c2nc(C)cc(C)c2C#N)CC1	-10.6%[46.1 µM]	16.3%	1.5%	-13.1	-2.8%	2.6%[46.1 µM]
COc1ccc(C(=O)N2CCN(c3ccc([N+](=O)[O-])c(-n4nc(C)cc4C)c3)CC2)cc1	22.7%	-4.0%	-6.4%	-12.8	-0.6%	6.9%
Cc1ccccc1OCc1nc(-c2ccc(NC(=O)c3cccs3)cc2)no1	?	?	?	58.6	?	?
